# Abeta rescue = qHTS for compounds that reverse cellular toxicity of Amyloid beta (A-beta) peptide in yeast: Primary Screen; Potency, µM (doses to about 46.1 µM), actives largely listed as activators; actives 0.063% (n = 410,000); yeast expressing A-beta42, growth rescue, OD600, 48 h; response scale: 0% DMSO, 100% iron-clioquinol control; AID 1347071, 2019; further: nearly all actives have a fitted effect of over 55% in size
#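 Yeast growth medium received pinned compounds, then yeast cells expressing toxic A-beta were added; plates incubated at 30 C for 48 hr. Growth read as absorbance at 600 nm, normalized to DMSO and equimolar FeCl3 plus clioquinol controls.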
# FUS suppressor = qHTS for Suppressors of FUS Proteinopathy: Primary screen using FUS-linked yeast assay | S. cerevisiae FUS-expressing, growth rescue, OD600, 24 h | Potency, µM (highest dose often 76.6 µM), hits mostly activators | actives 0.24% (n = 390,000) | AID 1347120, 2019; further: nearly all actives have a fitted effect of over 55% in size
#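 Steps: raffinose overnight preculture; dilution to OD 0.005 in 2% galactose minimal medium; compound addition (concentration series); 24hr at 30C, 99% humidity; absorbance read at 600 nm.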
# aSyn rescue = qHTS of alpha-syn Inhibitors; Yeast expressing alpha-synuclein, growth rescue, BacTiter-Glo, 24 h; Potency, µM (top dose mostly 46.1 µM), hits mostly activators; actives 0.14% (n = 370,000); further: nearly all actives have a fitted effect of over 65% in size
#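 Rescue of yeast growth: cells expressing toxic alpha-synuclein, induced in galactose at OD600 0.02, incubated with compound 24 h at 30 C. ATP luminescence quantified growth; inhibitors of toxicity appear as activators.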
# TDP43 rescue = qHTS of TDP-43 Inhibitors; AID 652104, 2013; TDP-43 expressing yeast growth rescue, BacTiter-Glo, 24 h; Potency, µM (titrated, usually from 46.1 µM), usual class: activators; actives 1.8% (n = 410,000); further: nearly all actives have a fitted effect of over 50% in size
#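 Yeast cells expressing TDP-43 under galactose induction are exposed to compounds for 24 hr at 30 deg C. BacTiter-Glo luminescence measures growth, so protective compounds score as activators.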
# Hits are given with their value; . = inactive; ? = inconclusive; / = no result given; [ ] = dose if it differs, or a comment. A selection: hits, their analogues and other compounds. The true share with any hit is near 2.1%. The call rests on the fitted dose curve; in most records, active means well fitted curve in the direction sought with a large enough effect; inconclusive means small, poorly fitted or top-dose-only effect, or another doubt; inactive means no such curve, though single readings can be large; an effect the other way counts as inactive or inconclusive.
SMILES,Abeta rescue,FUS suppressor,aSyn rescue,TDP43 rescue
O=C(c1ccc(Cl)cc1)N1CCC(C(=O)N2CCCc3ccccc32)CC1,.,/,.,14.1µM
O=C(c1ccco1)N1CCN(c2ccc([N+](=O)[O-])cc2Cl)CC1,.,.,.,14µM
CCC1CCc2c(sc(N)c2C(N)=O)C1 (stereo not drawn),.,/,.,.
COc1cccc(CNc2ccc([N+](=O)[O-])cc2Cl)c1O,.,.,.,14.1µM
CC(=O)CSc1ncnc2sc3c(c12)CCC3,.,.,?,25µM
Cc1cc(C(=O)CN2C(=O)c3ccccc3S2(=O)=O)c(C)n1-c1ccccc1,.,?,.,?
COc1cc2c(NC3CCN(C)CC3)nc(N3CCCCC3)nc2cc1OCCCN(C)C,/,/,.,/
Cc1ccc(-n2c(COc3ccccc3)nnc2SCC(=O)Nc2ccc3c(c2)OCO3)cc1,/,.,/,/
COc1cccc(NC(=O)CN(C)C(=O)c2cccc(S(=O)(=O)N3c4ccccc4CC3C)c2)c1 (stereo not drawn),.,22µM,.,.
Cc1noc(C)c1NC(=O)N(C)C[C@@H]1OCc2ccccc2-c2c(n(C)c3ccccc23)C(=O)N([C@H](C)CO)C[C@H]1C,.,.,.,.
CCOC(=O)[C@]12CCCC=C1N(CCC1=CCCCC1)C(=O)[C@H](CC(=O)NCc1cccc3ccccc13)C2,?,.,.,35.5µM
Cc1ccc(NC(=O)O/N=C/c2ccc(F)cc2)cc1,.,.,.,.
Cc1[nH]c2ccc(C(=O)N3CCN(c4ccccc4Cl)CC3)cc2c1C,.,.,17.8µM,20µM
CCCCOC(=O)c1ccc(Nc2ncnc3nc[nH]c23)cc1,.,.,.,.
Clc1cccc(Cl)c1CON/C=N/c1ncnc2sccc12,.,.,.,.
CCOc1ccc(/C=C(\C#N)C(=O)c2c(C)[nH]c3ccccc23)cc1OC,.,.,.,20µM
O=C(NNc1nc2ccc(F)cc2s1)c1cccc(F)c1,?,.,?,12.6µM
CC(=O)c1cnc(SCc2ccc(Cl)cc2)nc1C,.,.,.,?
Cn1c2ccccc2c(=O)c2cc(C#CC3=CCCCC3)ccc21,.,?,.,.
O=C1CCc2cc(NS(=O)(=O)c3ccc(Br)cc3)cc3c2N1CC3,.,.,3.16µM,.
COc1ccccc1CNC(=O)c1ccc(-c2ccccc2C(F)(F)F)o1,.,.,.,?
O=S(=O)(NCCc1csc(-c2cccnc2)n1)c1ccc(Cl)s1,11.2µM,.,.,14.1µM
Cc1nc(-c2cccc(NC(=O)c3ccc(Br)o3)c2)cs1,.,.,.,11µM
CC1CCN(c2ccc(C(=O)O)cc2NS(=O)(=O)c2ccccc2)CC1,/,.,/,/
COc1ccccc1NC(=O)N1CCN(c2nnc(C)c3c(C)n(-c4ccccc4)nc23)CC1,.,.,/,.
SMILES,Abeta rescue,FUS suppressor,aSyn rescue,TDP43 rescue
CC(=O)c1c2c3c(c(Br)ccc3n(C)c1=O)C(=O)c1ccccc1-2,.,.,.,.
C1=Cc2ccccc2/C1=C\c1cc2c3c(c1)CCCN3CCC2,/,/,.,/
CCOC(=O)c1c(C=O)c(C)n(Cc2ccc(Cl)cc2)c1C,.,.,.,35.5µM
COc1ccc2c(c1)CC/C(=C/c1ccco1)C2=O,.,.,.,14µM
Cc1ccc(NC(=O)Cn2nc(N3CCN(c4ccccc4)CC3)ccc2=O)cc1F,.,?,/,17.8µM
CSc1nc(Cl)cc(Nc2ccccc2N)n1,.,.,.,10µM
CCCN1CNc2c(c(=O)[nH]c(=S)n2CCc2cc(C)cc(C)c2)C1,/,/,.,/
Cc1ccccc1Cc1c(C)nc2nc(SCC(=O)NCCc3ccc(Cl)cc3)nn2c1C,.,.,/,32µM
CCc1c(C)c2c(C)nn(-c3ccccc3)c2oc1=O,.,.,.,25.1µM
Cc1ccc(Nc2nc(CSc3nnc(-c4ccccc4)n3C)cs2)cc1,.,.,.,18µM
Cc1cccc(Nc2ncnc3c2cnn3Cc2ccccc2)c1,.,.,.,15.8µM
O=c1[nH]c2ccc(Br)cc2c(-c2ccccc2)c1N1CCOCC1,.,.,.,.
CCN(C(=O)c1c(C)oc2ncnc(N3CCCCC3)c12)c1cc(C)ccc1C,.,.,/,.
CCOC(=O)c1sc(=S)n(-c2ccc(OC)cc2)c1C,.,.,.,20µM
Fc1cccc(CNC(=S)OC2CCC23CCC(c2ccccc2)CC3)c1 (stereo not drawn),/,.,/,/
C=CCNc1nc(-c2ccc3c(c2)OCCO3)cs1,.,.,.,.
CCCCN(C)C(=O)CSc1c2c(nc3ccc(Cl)cc13)CCCC2,.,.,/,.
CCOc1ccc(C(C(=O)NC2CCCC2)N(CCCO)C(=O)c2ccc(-c3ccccc3)[nH]2)cc1 (stereo not drawn),.,35µM,.,.
CC(=O)N1N=C(c2ccco2)CC1c1ccc(Br)cc1 (stereo not drawn),.,.,.,20µM
COc1cc(F)ccc1-c1csc(C(O)c2ccccc2)n1 (stereo not drawn),.,?,.,35µM
COc1ccc2cc(C(=O)NCc3ccc4c(c3)CCN4C(=O)c3ccc(F)cc3)[nH]c2c1,.,.,/,16µM
C=CCNC(=S)N1CCC2CC1c1c(Cl)cccc12 (stereo not drawn),?,.,.,.
CC(C)(C)CSc1nnc(-c2cccnc2)n1Cc1ccccc1,/,.,/,/
COc1ccc(-c2nn3c(-c4ccccc4)nnc3s2)cc1,.,?,.,14µM
O=C(Nc1ccccc1)C1C(c2ccccc2)C1(Cl)Cl (stereo not drawn),.,.,.,?
SMILES,Abeta rescue,FUS suppressor,aSyn rescue,TDP43 rescue
Cc1[nH]c2ccc(C(=O)N3CCN(c4cccc(Cl)c4)CC3)cc2c1C,.,?,20µM,?
CC1CCN(C(=O)CSc2ccc(-c3cccc([N+](=O)[O-])c3)nn2)CC1,.,.,.,?
CCSc1nnc(NC(=O)CSc2nccn2-c2cccc(C)c2C)s1,.,.,.,16µM
CC(=O)Nc1ccc(NC(=S)NC(=O)C2CC2)cc1,.,.,.,.
COc1ccc(CNC(=O)c2ccc(Sc3ccc(Cl)cc3)c(NC(C)=O)c2)c(OC)c1,.,.,/,22µM
CC1CCCCN1C(=O)COC(=O)c1ccc(S(C)(=O)=O)c([N+](=O)[O-])c1 (stereo not drawn),/,/,.,/
COc1ccc(-c2sc3ccc(OC)cc3c2C#CCCO)cc1,.,?,.,22.4µM
Cc1ccc(C2CC(c3ccc(Cl)cc3)=NNC2=O)cc1 (stereo not drawn),.[9.22 µM],.,.,22.4µM
S=C(NCCCc1ccccc1)Nc1ccccc1,20µM,.,.,.
CC(C)(C)c1ccc(C(=O)NCC(c2cccs2)S(=O)(=O)c2ccc(F)cc2)cc1 (stereo not drawn),.,35µM,/,?
COC(=O)c1ccc2c(c1O)C(=O)c1ccccc1C2=O,.,.,.,7.9µM
COc1ccc(O)c(-c2cc(-c3ccccc3Cl)[nH]n2)c1,.,.,.,18µM
C[N+](C)(C)c1ccc(/C=C/c2ccnc3ccccc23)cc1,/,/,.,/
